Only some compounds are listed: those with a hit (about 5.9% of all), similar ones and a draw of the others.
RORgamma inh: ROR gamma (mouse) transcription inhibition; 310,000 tested, 5.4% active; Drosophila S2 Gal4-RORgamma UAS-luciferase reporter, 20 h; Potency, µM (titrated, usually from 53.6 µM), without a hit: top-dose activity change, negative = inhibition, hits mostly inhibitors; P51450; further: on the % scale 0 is the no-effect control and ±100 the full control effect; nearly all actives have a fitted effect of over 60% in size
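Drosophila S2 cells stably expressing Gal4-DBD/mouse RORγ fusion under metallothionein promoter plus UAS-luciferase; compound 1 h, then 700 uM CuSO4 induction for 20 h at ambient temperature; inhibition read as reduced luminescence.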
GLP1R inv ag: inverse agonists of human GLP-1 receptor. P43220. 410,000 tested, 1.6% active. AID 624417. HEK293 GLP-1R CRE-luciferase, luminescence, 24 h; GLP-1R form is constitutively active. Potency, µM (series often up to 38.3 µM), without a hit: at the top dose activity change, negative = inhibition, hits mostly inhibitors; further: on the % scale 0 is the no-effect control and ±100 the full control effect; nearly all actives have a fitted effect of over 55% in size
Target sequence (P43220 whole entry, looked up): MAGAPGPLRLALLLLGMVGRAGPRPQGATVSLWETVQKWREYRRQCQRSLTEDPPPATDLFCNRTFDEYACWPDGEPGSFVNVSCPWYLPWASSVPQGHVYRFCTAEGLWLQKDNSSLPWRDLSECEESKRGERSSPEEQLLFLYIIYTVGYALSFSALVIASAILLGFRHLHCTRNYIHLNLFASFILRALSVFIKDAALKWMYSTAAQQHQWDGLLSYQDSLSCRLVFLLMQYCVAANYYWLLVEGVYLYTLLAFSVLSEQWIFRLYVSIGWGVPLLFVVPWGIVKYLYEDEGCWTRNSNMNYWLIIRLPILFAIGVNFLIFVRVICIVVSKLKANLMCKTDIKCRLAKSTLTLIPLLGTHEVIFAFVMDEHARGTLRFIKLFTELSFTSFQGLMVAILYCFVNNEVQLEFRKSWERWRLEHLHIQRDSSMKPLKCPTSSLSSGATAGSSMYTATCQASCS
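Constitutively active GLP-1R drives a cAMP-responsive luciferase in stably transfected HEK293 cells; test compounds are added after overnight (12 h) attachment and left 24 hr, and signal loss in luminescence marks inhibition.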
GLP1R cytotox: cytotoxic in the GLP-1 receptor inverse agonist counter-screen | Potency, µM (doses to about 38.3 µM), for inactives: at the highest dose activity change, negative = inhibition, usual class: inhibitors | 410,000 tested, 0.13% active | AID 624418 | HEK293 cAMP-luciferase reporter cells, luminescence, 24 h;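 further: loss of luciferase light is scored as toxicity; on the % scale 0 is the no-effect control and ±100 the full control effect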
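Here, cytotoxicity is scored as loss of luminescence. The MLSMR collection was tested on cells seeded in medium containing 10% Nu serum, with a 24 hr compound exposure preceded by 12 hours of culture.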
GLP1R ag: activates the human GLP-1 receptor; AID 624172; HEK293 GLP-1R CRE-luciferase, luminescence, 4-6 h; cells express a hypersensitive GLP-1R form; 380,000 tested, 0.007% active; Potency, µM (series often up to 45.6 µM), inactives show top-dose activation, actives largely listed as activators; P43220; further: % of control where 0% means no effect
Gal4-VP16 FLuc: inhibits Gal4-VP16 luciferase reporter, ROR gamma counter-screen. AID 2546. Potency, µM (titrated, usually from 53.6 µM), for inactives: top-dose activity, negative = inhibition, usual class: inhibitors. Drosophila S2 Gal4-VP16 UAS-luciferase, luminescence, 20 h. 310,000 tested, 3.5% active;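 further: Gal4-VP16 expression switched on by copper sulfate through the metallothionein promoter; on the % scale 0 is the no-effect control and ±100 the full control effect; nearly all actives have a fitted effect of over 50% in size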
Active calls of the source: *; i = inactive; ? = inconclusive; · = not tested or not shown; [ ] = another dose, or the depositor's remark. The call rests on the fitted dose curve; in most records, active means well fitted curve in the direction sought with a large enough effect; inconclusive means small, poorly fitted or top-dose-only effect, or another doubt; inactive means no such curve, though single readings can be large; an effect the other way counts as inactive or inconclusive. Potency means the concentration at half of the fitted maximal effect.

SMILES | RORgamma inh | GLP1R inv ag | GLP1R cytotox | GLP1R ag | Gal4-VP16 FLuc
COc1cc(NC(=O)C2CCCN(S(=O)(=O)c3ccc4c(c3)oc(=O)n4C)C2)c(C(=O)O)cc1OC (centres undefined) | · | -5.6% | 6.6% | 0.0% | ·
Cc1cccc(-c2nc(Nc3cccc(O)c3)c3ccccc3n2)c1 | -9.9% | 6.31µM* | -13.1% | -0.4% | -3.1%
O=C(NCCc1ccc(Cl)cc1)c1ccc(=O)[nH]c1 | -17.8% | 5.4% | 0.5% | 1.6% | -23.8%
COc1cc([N+](=O)[O-])cc(/C=N/NC(=O)C(C)Nc2cccc3ccccc23)c1O (centres undefined) | 0.398µM* | ? | ? | -15.5% | 0.501µM*
Cc1ccc(C)c(NC(=S)N2CCCCCC2)c1 | 12.6µM* | -27.3% | -10.6% | 7.4% | ?
CCN(C(=O)CN1C(=O)/C(=C/c2ccccc2F)SC1=S)C1CCS(=O)(=O)C1 (centres undefined) | 10µM* | 10.6% | -24.3% | 14.7% | -9.9%
Cc1cc(N2CCN(C)CC2)ccc1NC(=O)c1ccc(-c2ccc(Cl)cc2)o1 | · | 11.2µM* | ? | 11.7% | ·
Clc1ccc(CN2CCc3c([nH]c4ccccc34)C2)cc1Cl | -12.1% | 3.98µM* | ? | -9.9% | -23.2%
COc1ccccc1CNc1ncncc1-c1ccccc1C(F)(F)F | 0.4% | · | · | · | 4.2%
S=c1[nH]nc(Cc2ccccc2)n1-c1ccc(Cl)cc1 | 2.24µM* | -23.1% | -12.6% | 0.3% | ?
O=c1c(Cl)c(Cl)cnn1-c1ccccc1 | 10µM* | ? | -16.2% | -6.0% | 11.2µM*
O=C(NC(=S)Nc1ccc(CN2CCOCC2)cc1)c1ccc([N+](=O)[O-])cc1 | 14.1µM* | -18.9% | -7.7% | -0.7% | 10µM*
CN(C)c1nc(=S)nc(NCc2ccccc2)[nH]1 | 25.0% | -6.5% | -16.8% | 10.7% | -7.0%[10 µM]
Brc1ccc(CSc2nccn2-c2ccccc2)cc1 | 14.1µM* | ? | 4.8% | 1.1% | -1.0%
CCSCCc1nnc(NC(=O)Nc2cccc(C(F)(F)F)c2)s1 | ? | ? | 11.6% | -4.4% | 17.8µM*
Cc1oc(-c2ccc(Cl)cc2)cc1C(=O)NC1CCN(Cc2ccccc2)CC1 | 17.9% | ? | 0.0% | 3.3% | 2.5%
CCCCOc1ccc(Br)cc1CSC(=N)N | ? | ? | ? | -0.3% | 10µM*
Cc1cc(C)c(S(=O)(=O)N2CCN(C(=O)C3COc4ccccc4O3)CC2)c(C)c1 (centres undefined) | · | 10µM* | -2.2% | 8.2% | ·
C[C@H]1CC[C@@H]2N(C1)C[C@H]1[C@@H]3C[C@H]4[C@@H](C/C(=N\O)[C@H]5C[C@@H](O)CC[C@@]54C)[C@@H]3CC[C@H]1[C@]2(C)O | 15.5% | · | · | · | 2.2%
COCCn1c(C)cc(C2=NNC(=Nc3ccccc3F)SC2)c1C | 0.794µM* | ? | -20.8% | -11.7% | ?
O=C(/C=C/c1ccco1)NC(=S)Nc1nc(-c2ccc3ccccc3c2)cs1 | 7.94µM* | ? | 8.4% | 0.1% | ?
C/C(=N\NC(=O)CCCNc1ccc(C)cc1)c1ccccn1 | 2.24µM* | ? | ? | -5.5% | 12.6µM*
O=C(Nc1cc(-c2ccc(Cl)cc2)no1)c1ccc(F)cc1 | · | 15.8% | -2.1% | · | ·
O=C(/C=C/c1ccc(S(=O)(=O)N2CCOCC2)cc1)NC(=S)Nc1ccc(Cl)cc1Cl | 11.2µM* | 8.7% | -13.8% | 3.3% | 11.6%
COc1ccc(Cc2c(-c3cccc(Cl)c3)nc3cc(C)c(Br)c(C)n23)c(C)c1 | · | 8.91µM* | 0.3% | -0.8% | ·
SMILES | RORgamma inh | GLP1R inv ag | GLP1R cytotox | GLP1R ag | Gal4-VP16 FLuc
Cc1cccc(NC(=O)C2CCC(CNS(=O)(=O)c3ccc4c(c3)CCCC(=O)N4)CC2)c1C (centres undefined) | · | -0.1% | 5.7% | · | ·
CC(C)c1nnc(NC(=O)c2nc(S(=O)(=O)Cc3ccccc3F)ncc2Cl)s1 | 7.94µM* | ? | ? | -10.4% | 3.55µM*
Cc1ccc(/C=C/c2onc(C)c2S(=O)(=O)N2CCC(C(=O)N3CCN(c4cccc(C)c4)C(C)C3)CC2)cc1 (centres undefined) | · | 0.8% | -6.1% | -0.6% | ·
COc1ccc(C2C(C(=O)c3ccccc3)=C(C)Nc3nc4ccccc4n32)c(OC)c1 (centres undefined) | 6.31µM* | -9.0% | -3.1% | 0.6% | -1.6%
O=C(/C=C/NNC(=O)c1ccccc1)c1ccc(Br)cc1 | ? | ? | ? | -12.1% | 2.9%
CCOC(=O)N1CCN(C(=O)CNC(=O)c2ccc(Br)cc2)CC1 | -1.1% | 12.1% | 4.4% | 6.2% | -9.9%
OC[C@@H]1O[C@](CO)(O[C@H]2O[C@H](CO)[C@@H](O)[C@H](O)[C@H]2O)[C@H](O)[C@H]1O | 5.5% | · | · | -4.1% | -1.3%
COc1cc(/C=N/NC(=O)c2c(-c3c(Cl)cccc3Cl)noc2C)ccc1OCC(N)=O | · | 37.4% | 7.8% | 0.5% | ·
O=C(CN1CCCC1)N/N=C/c1c(O)ccc2ccccc12 | 3.16µM* | 2.82µM* | 4.3% | -5.9% | 3.16µM*
C=C(C)COc1ccc(-c2n[nH]c(C)c2-c2ccc(OC)cc2)c(O)c1 | 2.24µM* | ? | ? | -44.3% | ?
C=CCNC(=S)Nc1ccc(C)c(S(=O)(=O)N2CCCCC2)c1 | 11.2µM* | 3.8%[7.66 µM] | 13.9%[7.66 µM] | -0.3% | -1.5%
O=C(/C=C/c1ccc(Br)cc1)N1CCN(c2cccc(C(F)(F)F)c2)CC1 | -6.1% | 10µM* | -11.8% | -2.2% | ?
CC(C)CNc1nc(=S)nc(N(C)C)[nH]1 | 1.78µM* | 3.6% | 3.8% | -13.7% | 4.47µM*
CCOc1ccccc1C(=O)NCc1ccc2c(c1)CCN2C(=O)c1ccccc1 | · | 21.0% | -15.8% | · | ·
CCOC(=O)c1cnc(-n2nc(C)cc2C)nc1Nc1ccc2c(c1)OCO2 | -29.3%[10 µM] | · | · | · | -2.0%
CCOc1ccc(Nc2nc(Cc3nnc(SCC(=O)c4ccc(C)c(C)c4)o3)cs2)cc1 | ? | 11.2µM* | ? | 4.4% | 5.1%
O=C(CCn1c(=O)c2cccn2c2cccnc21)Nc1ccccc1C(F)(F)F | · | 4.2% | 3.9% | · | ·
CCOC(=O)c1cc(NC(=O)NC2CCCCC2)c(C)nc1C | -18.6% | -9.5% | 11.5% | -0.2% | 15.8%
C/C(=N\Nc1nccnc1Cl)c1c(F)c(F)c(F)c(F)c1F | 8.91µM* | 0.0% | -0.4% | 7.5% | ?
CCN1CCN(c2ncc3c(n2)CCN(Cc2ccc(OC(C)C)cc2)C3)CC1 | · | 10µM* | -6.6% | · | ·
COCCNC(=O)NC12CC3CC(CC(C3)C1)C2 | -0.2% | 8.9% | 13.5% | -0.3% | -14.8%

Compound activity as filed in PubChem.
